We go through 16 molecules from PubChem BioAssay (NCI).

The structures appear in SMILES notation. The panel holds about 83,000 compounds, 20% with a hit somewhere; the sample as a whole holds those more often.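 Cell lines were cultured in 96-well plates, exposed to a single compound concentration, and assessed for percent growth 48 hours later.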 Unmarked numbers belong to inactive results. Active and inactive are the calls of the source. The calls were made as follows: active = growth percent below 10; inactive = the rest.

Assay in all cases: NCI-60 one-dose screen, 48 h (100 = growth as untreated, 0 = no growth, -100 = all killed)
The test system of one assay is NCI-H23 lung. The note with it: 10 µM unless noted.
The next assay relates to NCI-H226 lung. The conditions noted are these: 10 µM unless noted.
The test system of the next assay is NCI-H322M lung. The conditions noted are these: 10 µM unless noted.
For the next assay, the system named is NCI-H460 lung. The note with it: 10 µM unless noted.
The test system of a further assay is HOP-92 NSCLC. The note with it: 10 µM unless noted.
The next assay deals with A549/ATCC NSCLC. The conditions noted are these: 10 µM unless noted.
The next assay deals with 786-0 renal. The note with it: 10 µM unless noted.
Another assay deals with COLO 205 colon. The conditions noted are these: 10 µM unless noted.
For another assay, the system named is NCI-H522 lung. The conditions noted are these: 10 µM.
Another assay deals with HOP-62 NSCLC. The note with it: 10 µM unless noted.

On to `Cc1sc2nc(NCc3ccccc3)[nH]c(=O)c2c1C`, for which the growth is 75.2% in the assay on NCI-H23 lung; 82.1% in the assay with NCI-H226 lung; 91.3% in the assay with NCI-H322M lung; 26.6% in the assay on NCI-H460 lung; 69.4% in the assay on HOP-92 NSCLC; 33.6% with A549/ATCC NSCLC. The growth with 786-0 renal is 67.2%; in the assay with COLO 205 colon, 34.7%.
For `COc1cc(OC)c2c(c1Cl)O[C@]1(C2=O)C(OCc2ccccc2)=CC(=O)C[C@H]1C`, the growth in the assay with NCI-H23 lung was 20.9%; in the assay with NCI-H226 lung, 45.8%; in the assay on NCI-H322M lung, 36.4%; in the assay with NCI-H460 lung, 6.23% (active); in the assay with HOP-92 NSCLC, -16.7% (active); with NCI-H522 lung, -24.7% (active). The growth is 37.8% with 786-0 renal and -32.6% (active) in the assay with COLO 205 colon.
On to `CN[C@@H]1C(OC2[C@H](O[C@H]3[C@H](O)[C@@H](O)[C@H](N=C(N)N)[C@@H](O)[C@@H]3N=C(N)N)OC(C)[C@]2(O)CO)OC(CO)C(O)C1O` (some centres undefined), for which the growth is 103% with NCI-H23 lung; 108% in the assay with NCI-H226 lung; 111% in the assay with NCI-H322M lung; 113% with NCI-H460 lung; 118% in the assay with HOP-92 NSCLC; 112% in the assay on NCI-H522 lung. Further, the figures for the growth with 786-0 renal and with COLO 205 colon were 106% and 109%, respectively.
Turning to `COc1cc(/C=C2\CN(C)CC3=C2Nc2nc(SC)[nH]c(=O)c2C3c2cc(OC)c(OC)c(OC)c2)cc(OC)c1OC` (centres undefined), the growth with NCI-H23 lung is 49.4%; in the assay on NCI-H226 lung, 72.1%; with NCI-H322M lung it was 86.7%; in the assay on NCI-H460 lung, 10.1%; in the assay on HOP-92 NSCLC, 82.7%; in the assay on NCI-H522 lung, 37.8%. The growth is 67.4% with 786-0 renal and 31.2% in the assay with COLO 205 colon.
As for `Cc1ccc(OCC(=O)Nc2ccc(Oc3ccccc3)cc2)c([N+](=O)[O-])n1`, the growth with NCI-H23 lung is 47%; with NCI-H226 lung, 68.8%; with NCI-H322M lung, 95%; with NCI-H460 lung, 76.3%; with HOP-92 NSCLC, 73.7%; in the assay with NCI-H522 lung, 33.2%. Besides, the growth in the assay on 786-0 renal was 66.3%; in the assay on COLO 205 colon it was 94.5%.
`C[C@H](C(=O)N[C@@H](Cc1ccc(-c2ccccc2)cc1)C(=O)NC1CC(C)(C)NC(C)(C)C1)c1ccc(-c2ccccc2)c(F)c1`: the growth in the assay on NCI-H23 lung was -42% (active); in the assay on NCI-H226 lung it was -26.7% (active); in the assay with NCI-H322M lung, -34% (active); in the assay with NCI-H460 lung, -76.4% (active); with HOP-92 NSCLC it was -69.7% (active); in the assay with A549/ATCC NSCLC, -76.9% (active). Moreover, the growth is -88.6% (active) with 786-0 renal and -81.8% (active) with COLO 205 colon.
For `Cc1ccc(/C=C(/C#N)n2nnc3ncccc32)cc1`, the growth in the assay with NCI-H23 lung was -1.23% (active); in the assay with NCI-H226 lung, 32.1%; in the assay on NCI-H322M lung it was 28.2%; with NCI-H460 lung it was -14% (active); in the assay on HOP-92 NSCLC, -19.5% (active); in the assay on A549/ATCC NSCLC it was 2.14% (active). Also, the growth in the assay on 786-0 renal is 5.6% (active); in the assay with COLO 205 colon it was -45.3% (active).
As for `CCSc1nc(-c2cccs2)n2nc(-c3ccco3)cc2n1`, the growth is 95% with NCI-H23 lung; 94.9% with NCI-H226 lung; 116% in the assay on NCI-H322M lung; 104% in the assay with NCI-H460 lung; 71.3% with HOP-92 NSCLC; 91.8% in the assay on NCI-H522 lung. For the same molecule, the growth in the assay with 786-0 renal was 113%; in the assay with COLO 205 colon, 123%.
For `CC1CN(/N=C/c2ccc([N+](=O)[O-])o2)C(=N)O1` (centres undefined), the growth in the assay on NCI-H23 lung was 97.1%; in the assay with NCI-H226 lung, 96.3%; in the assay on NCI-H322M lung, 117%; with NCI-H460 lung, 96%; in the assay on HOP-92 NSCLC, 88.8%; in the assay with 786-0 renal it was 108%. For the same molecule, the growth with COLO 205 colon is 113%.
In the case of `COc1ccc(C(=O)COc2ccc(/C=C3\Oc4ccc5ccccc5c4C3=O)cc2)cc1`, the growth with NCI-H23 lung is 90.7%; with NCI-H226 lung it was 107%; in the assay with NCI-H322M lung, 100%; in the assay on NCI-H460 lung it was 110%; in the assay on HOP-92 NSCLC, 94.9%; in the assay with NCI-H522 lung, 64%. In addition, the growth in the assay on 786-0 renal was 106%; in the assay on COLO 205 colon it was 121%.
For `Cc1ccc(-c2cc(-c3ccccc3)n(-c3ccccc3)n2)cc1`, the growth is 95.9% in the assay on NCI-H23 lung; 97.9% with NCI-H226 lung; 97.3% in the assay on NCI-H322M lung; 104% with NCI-H460 lung; 108% in the assay with HOP-92 NSCLC; 92.9% with 786-0 renal. In addition, in the assay with COLO 205 colon, the growth was 112%.
On to `COc1ccc(CNC(=O)c2c(C)n([O-])c3ccc(OC)cc3[n+]2=O)cc1`, for which the growth with NCI-H23 lung is 98.2%; in the assay with NCI-H226 lung, 110%; with NCI-H322M lung it was 89.7%; with HOP-62 NSCLC it was 105%; in the assay on HOP-92 NSCLC it was -1.17% (active); in the assay on 786-0 renal, 96%. Besides, the growth in the assay on COLO 205 colon was 108%.
Turning to `CN1CCN(CCCCCN=c2cc3c(=O)n(CCCCCN4CCN(C)CC4)c(=O)c4c(NCCCCCN5CCN(C)CC5)cc5c(O)n(CCCCCN6CCN(C)CC6)c(=O)c2c5c4-3)CC1`, the growth was 34.1% with NCI-H23 lung; 0.125% (active) in the assay with NCI-H226 lung; -23.2% (active) with NCI-H322M lung; 5.16% (active) in the assay with NCI-H460 lung; 2.86% (active) with HOP-92 NSCLC; 5.01% (active) in the assay with A549/ATCC NSCLC. Further, the growth is 92.9% with 786-0 renal and -15.4% (active) in the assay with COLO 205 colon.
Take `FCc1ncc(-c2ccc(C(F)(F)F)cc2)c(NC2CCCCCC2)n1`: the growth was 10.9% [100 µM] in the assay on NCI-H23 lung; 34.4% [100 µM] in the assay with NCI-H226 lung; 36.3% [100 µM] with NCI-H322M lung; -28.9% [100 µM] (active) with NCI-H460 lung; -31.7% [100 µM] (active) in the assay on HOP-92 NSCLC; 7.62% [100 µM] (active) in the assay on A549/ATCC NSCLC. Further, the growth with 786-0 renal was -13.7% [100 µM] (active); in the assay on COLO 205 colon it was -21% [100 µM] (active).
In the case of `COc1ccc(C2CC(c3ccc(Nc4ccnc5cc(Cl)ccc45)cc3)=NN2C(C)=O)cc1` (centres undefined), the growth with NCI-H23 lung is 84.3%; in the assay with NCI-H226 lung, 79.2%; in the assay with NCI-H322M lung it was 98.8%; in the assay with HOP-62 NSCLC, 89.4%; in the assay with HOP-92 NSCLC it was 36.5%; in the assay on 786-0 renal, 81.2%. The growth in the assay with COLO 205 colon was 96%.
`C[C@H]1C(=O)N2c3ccccc3[C@@]3(O)C[C@@H](n4cnc5ccccc5c4=O)C(=O)N1[C@@H]23`: the growth was 106% in the assay with NCI-H23 lung; 98.1% in the assay with NCI-H226 lung; 109% in the assay with NCI-H322M lung; 107% in the assay on NCI-H460 lung; 102% in the assay with HOP-92 NSCLC; 92.5% in the assay on NCI-H522 lung. The values for the growth in the assay on 786-0 renal and in the assay with COLO 205 colon were 102% and 110%, respectively.
